Source: PubChem BioAssay
KB-3-1 tox – qHTS assay for MDR1-selective chemotherapeutics: Primary screen using the parental adenocarcinoma cell KB-3-1; KB-3-1 viability, CellTiter-Glo ATP luminescence, 72 h; actives 1.4% (n = 400,000); Potency, µM (doses to about 46.1 µM), most hits filed as cytotoxic; also: nearly all actives have a fitted effect of over 60% in size
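Parental KB-3-1 viability, qHTS format: 72 h compound exposure, 37 °C; CellTiter-Glo; media-only wells and DMSO plates as controls; concentration-effect fits on corrected data.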
HT1080 IDH1KD tx – qHTS for induction of synthetic lethality in tumor cells producing 2HG: qHTS for the HT-1080-IDH1KD cell line. HT-1080 IDH1 knockdown viability, ATP luminescence, 48 h. Potency, µM (titrated, usually from 46.1 µM), for the others: at the top dose activity, negative = toxicity, hits mostly cytotoxic. actives 2% (n = 360,000);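 also: 0% = DMSO wells and -100% = cell-free medium wells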
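CellTiter-Glo luminescence after 48 h compound exposure at 37 degrees C of IDH1-knockdown HT-1080 cells in 5% FBS RPMI. %Activity scaled between DMSO wells and cell-free media wells, with curves fitted and assigned curve classes.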
HT1080NT lethal – qHTS for induction of synthetic lethality in tumor cells producing 2HG: qHTS for the HT-1080-NT fibrosarcoma cell line; HT-1080-NT fibrosarcoma viability, CellTiter-Glo ATP luminescence, 48 h; actives 1.6% (n = 360,000); Potency, µM (doses to about 46.1 µM), for the others: at the highest dose activity, negative = less viability, hits mostly cytotoxic; AID 686970, 2013;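 also: NT is the 2HG producing partner of a matched IDH1 knockdown line; 0% = DMSO-treated cells and -100% = media-only wells without cells; nearly all actives have a fitted effect of over 55% in size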
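A 48-hour cytotoxicity screen used HT-1080-NT cells plated 2 hours before compound delivery. ATP-based CellTiter-Glo luminescence measured viability, normalized to DMSO and no-cell controls.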
TDP1 cell noCPT – qHTS for Inhibitors of human tyrosyl-DNA phosphodiesterase 1 (TDP1): qHTS in cells in absence of CPT. Potency, µM (series often up to 46.2 µM), for the others: top-dose activity change, negative = growth inhibition, usual class: inhibitors. actives 15% (n = 420,000). DT40 Tdp1-/- hTDP1 cells, no CPT, ATP luminescence, 48 h. AID 686978, 2013; also: nearly all actives have a fitted effect of over 55% in size
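Chicken DT40 Tdp1-/- cells stably complemented with human TDP1 were seeded at 400 cells/well with DMSO in place of 20 nM camptothecin. After compound pinning, cells grew at least 48 hr at 37 °C; viability read by CellTiter-Glo luminescence.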
KB-V1 MDR tox – qHTS assay for MDR1-selective chemotherapeutics: Primary screen using the drug-selected MDR subline cells KB-V1 | Potency, µM (doses to about 46.1 µM), actives largely listed as cytotoxic | actives 3.4% (n = 400,000) | KB-V1 MDR cells viability, CellTiter-Glo, 72 h; also: nearly all actives have a fitted effect of over 60% in size
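KB-V1 cells (P-gp-expressing MDR subline of KB-3-1) in phenol-red-free DMEM with 10% FBS were exposed to library compounds over a concentration series for 72 h at 37 degrees C. Viability read by CellTiter-Glo luminescence; concentration-effect curves fitted after normalization.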
TDP1 cell CPT – qHTS for Inhibitors of human tyrosyl-DNA phosphodiesterase 1 (TDP1): qHTS in cells in presence of CPT; chicken DT40 Tdp1-/-;hTDP1 cells + 20 nM CPT, ATP luminescence, 48 h; Potency, µM (series often up to 46.2 µM), without a hit: at the top dose activity change, negative = growth inhibition, actives largely listed as inhibitors; actives 12% (n = 420,000); AID 686979, 2013; also: nearly all actives have a fitted effect of over 55% in size
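Cell growth measured by CellTiter-Glo luminescence after a minimum 48 h, 37 C compound exposure with 20 nM CPT in Tdp1-knockout DT40 cells stably expressing hTDP1, seeded 400/well; qHTS titration format.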
Active calls of the source: *. In the library only some 19% were active in any assay of this set; here they are far more common. Calls follow the shape of the dose curve; as a rule, active = well fitted curve in the direction sought with a large enough effect; inconclusive = small, poorly fitted or top-dose-only effect, or another doubt; inactive = no such curve, though single readings can be large; an effect the other way counts as inactive or inconclusive. Unless noted, % is scaled to controls: 0 for no effect and ±100 for the full control effect; potency is read from the fitted curve at half-maximal effect.

CCCCNC(=O)c1onc(CSc2cccc3ccccc23)c1C(=O)O was read as KB-3-1 tox inactive, HT1080 IDH1KD tx -13%, HT1080NT lethal -24%, TDP1 cell noCPT -2%, KB-V1 MDR tox inconclusive and TDP1 cell CPT inconclusive.
`COc1cccc2cc(C(=O)NCc3ccco3)c(=O)oc12` gave KB-3-1 tox inactive, HT1080 IDH1KD tx inconclusive, HT1080NT lethal 26%, TDP1 cell noCPT -12%, KB-V1 MDR tox inactive and TDP1 cell CPT -3%.
O=CNC1(c2ccccc2)CCCCC1 was read as KB-3-1 tox inactive, HT1080 IDH1KD tx -3%, HT1080NT lethal -6%, TDP1 cell noCPT -28%, KB-V1 MDR tox inactive and TDP1 cell CPT -1%.
For Cn1c(SCC(=O)NNC(=O)Cc2ccccc2)nc2ccccc2c1=O the results were KB-3-1 tox inactive, HT1080 IDH1KD tx 0%, HT1080NT lethal 0%, TDP1 cell noCPT 13µM*, KB-V1 MDR tox inactive and TDP1 cell CPT 21µM*.
Cc1ccccc1CNC(=O)c1ccc(Cn2c(SCc3ccccc3)nc3cccnc32)cc1 was read as KB-3-1 tox inactive, TDP1 cell noCPT inconclusive, KB-V1 MDR tox inactive and TDP1 cell CPT inconclusive.
`CSc1nnnc2ccccc12` gave KB-3-1 tox inactive, HT1080 IDH1KD tx 13%, HT1080NT lethal 2%, TDP1 cell noCPT 0%, KB-V1 MDR tox inconclusive and TDP1 cell CPT 11%.
Screening CC(=O)c1ccc(NC(=O)CSc2ccc3nnc(CCNS(=O)(=O)c4ccc(C)cc4)n3n2)cc1 returned KB-3-1 tox inactive, TDP1 cell noCPT inconclusive, KB-V1 MDR tox inactive and TDP1 cell CPT -28%.
For O=S(=O)(c1ccccc1)N1CCCC1c1cccs1 (centres undefined) the results were KB-3-1 tox inactive, HT1080 IDH1KD tx -11%, HT1080NT lethal 0%, TDP1 cell noCPT 12µM*, KB-V1 MDR tox inactive and TDP1 cell CPT inconclusive.
Cc1cccc(NC(=O)c2nc[nH]c2C(=O)NCCCCCNC(=O)OC(C)(C)C)c1 was read as KB-3-1 tox inconclusive, HT1080 IDH1KD tx inconclusive, HT1080NT lethal 26µM*, TDP1 cell noCPT 16µM*, KB-V1 MDR tox inconclusive and TDP1 cell CPT 15µM*.
O=C(Oc1ccc(OC(=O)c2ccco2)c(S(=O)(=O)c2ccc(Cl)cc2)c1)c1ccco1 was read as KB-3-1 tox inactive, HT1080 IDH1KD tx -1%, HT1080NT lethal -6%, TDP1 cell noCPT 16µM*, KB-V1 MDR tox inconclusive and TDP1 cell CPT -22%.
Screening C[C@@H]1CN([C@H](C)CO)C(=O)c2c(c3ccccc3n2C)-c2ccccc2CO[C@H]1CN(C)C(=O)CCC(F)(F)F returned KB-3-1 tox inactive, HT1080 IDH1KD tx 3%, HT1080NT lethal -2%, TDP1 cell noCPT inconclusive, KB-V1 MDR tox inactive and TDP1 cell CPT inconclusive.
Cc1ccc(NC(=O)CSc2nnc(Cc3ccccc3)c(=O)[nH]2)c(C)c1 was read as KB-3-1 tox inactive, HT1080 IDH1KD tx 12%, HT1080NT lethal 1%, TDP1 cell noCPT inconclusive, KB-V1 MDR tox inactive and TDP1 cell CPT -23%.
Screening CN(C)CCCN(C(=O)c1ccc(S(=O)(=O)N2CCc3ccccc3C2)cc1)c1nc2c(F)cc(F)cc2s1 returned KB-3-1 tox inactive, HT1080 IDH1KD tx -8%, HT1080NT lethal -23%, TDP1 cell noCPT inconclusive, KB-V1 MDR tox inactive and TDP1 cell CPT inconclusive.
Screening C1=Nc2ccccc2CN1c1ccccc1 returned KB-3-1 tox inactive, HT1080 IDH1KD tx 5%, HT1080NT lethal 6%, TDP1 cell noCPT inconclusive, KB-V1 MDR tox inactive and TDP1 cell CPT -4%.
For O=C(Cn1c(=O)n(Cc2ccco2)c(=O)c2cccnc21)Nc1ccccc1F the results were KB-3-1 tox inactive, TDP1 cell noCPT inconclusive, KB-V1 MDR tox inactive and TDP1 cell CPT -28%.
For COc1ccc2c(c1)sc(=NC(=O)CS(=O)(=O)c1ccc(F)cc1)n2C the results were KB-3-1 tox inactive, HT1080 IDH1KD tx 1%, HT1080NT lethal -1%, TDP1 cell noCPT 21µM*, KB-V1 MDR tox inactive and TDP1 cell CPT inconclusive.
Screening O=C(Nc1cccc2c1CCCC2)C1CCCN(S(=O)(=O)c2cccc3nonc23)C1 (centres undefined) returned KB-3-1 tox inactive, HT1080 IDH1KD tx -3%, HT1080NT lethal -5%, TDP1 cell noCPT inconclusive, KB-V1 MDR tox inactive and TDP1 cell CPT -16%.
For Cc1noc2nc(C(=O)O)nc(N3CCCCC3)c12 the results were KB-3-1 tox inactive, TDP1 cell noCPT inconclusive, KB-V1 MDR tox inactive and TDP1 cell CPT inconclusive.
Screening FC(F)Sc1ccc(-n2cc(-c3ccccc3)[n+]3c2CCC3)cc1 returned KB-3-1 tox 15µM*, HT1080 IDH1KD tx -25%, HT1080NT lethal -2%, TDP1 cell noCPT 4.1µM*, KB-V1 MDR tox inactive and TDP1 cell CPT 5.8µM*.
Screening NC(c1cccc(F)c1)c1nc(-c2ccc(Cl)cc2)cs1 (centres undefined) returned KB-3-1 tox inactive, HT1080 IDH1KD tx -1%, HT1080NT lethal -3%, TDP1 cell noCPT inconclusive, KB-V1 MDR tox inconclusive and TDP1 cell CPT inconclusive.
Screening O=C(CCCl)N1c2ccccc2C=Cc2ccccc21 returned KB-3-1 tox inactive, HT1080 IDH1KD tx -26%, HT1080NT lethal -6%, TDP1 cell noCPT 15µM*, KB-V1 MDR tox inconclusive and TDP1 cell CPT inconclusive.
Screening Cn1nnnc1NCc1ccccc1F returned KB-3-1 tox inactive, HT1080 IDH1KD tx -1%, HT1080NT lethal 4%, TDP1 cell noCPT 1%, KB-V1 MDR tox inactive and TDP1 cell CPT 7%.
Screening N#CC1=C(N)Oc2cc(N)ccc2C1c1cccc(F)c1 (centres undefined) returned KB-3-1 tox 5.2µM*, HT1080 IDH1KD tx 2.3µM*, HT1080NT lethal 2.9µM*, TDP1 cell noCPT inconclusive, KB-V1 MDR tox inconclusive and TDP1 cell CPT inconclusive.
For COc1ccc(S(=O)(=O)N2CCOC2CNC(=O)C(=O)NCC(C)C)cc1OC (centres undefined) the results were HT1080 IDH1KD tx 1%, HT1080NT lethal 0%, TDP1 cell noCPT 18% and TDP1 cell CPT -10%.
For COc1ccc(C(=O)N=c2sc3ccccc3n2C)cc1OC the results were KB-3-1 tox inactive, HT1080 IDH1KD tx 12%, HT1080NT lethal 13%, TDP1 cell noCPT 15µM*, KB-V1 MDR tox inactive and TDP1 cell CPT inconclusive.
